Compounds without any hit were thinned out: in the full panel of roughly 83,000, 20% have a hit.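 Testing used 96-well plates and a 48-hour single-concentration exposure. Example: -40 means 40% of the starting cells died.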 Values without a mark were called inactive. Active and inactive are the calls of the source. The calls were made as follows: active = growth percent below 10; inactive = the rest.
Test system: DU-145 prostate
Assay: NCI-60 one-dose screen, 48 h (100 = growth as untreated, 0 = no growth, -100 = all killed)
Settings: 10 µM unless noted

| Compound | growth |
| --- | --- |
| CCOC(=O)c1cc(C(=O)c2ccc(O)c(O)c2)n2ccc(-c3ccn4c(C(=O)c5ccc(O)c(O)c5)cc(C(=O)OCC)c4c3)cc12 | 93.8% |
| CC1C(/C=N/Nc2ccccc2)C(C#N)(C#N)C1(C#N)C#N (stereo unspecified) | 89.7% |
| O=C(/C=C/c1ccc(C(F)(F)F)cc1)Nc1ccc(C=C2c3ccccc3C(=O)c3ccccc32)cc1 | 72.4% |
| CC/C=C\C[C@H](O)C/C=C1/C(=O)C=C[C@@]1(C)C/C=C\CCCC(=O)OC | 112% |
| COc1cc(-c2nn(-c3ccc(C(=O)O)cc3)cc2C(=O)O)ccc1O | 89.3% |
| COc1ccc(O)c(N=Nc2nccs2)c1 | 94.9% |
| NCCNc1nc(Nc2ccc(-c3nc4ccccc4[nH]3)cc2)c2cn[nH]c2n1 | 90.9% |
| COc1cc(-c2nn(-c3ccc(Br)cc3)cc2C(=O)O)ccc1O | 103% |
| OCCN1CCN(c2nc(Nc3ccc(-c4nc5ccccc5[nH]4)cc3)c3cn[nH]c3n2)CC1 | -87.1% (active) |
| O=c1oc2c(C(F)(F)F)cccc2cc1-c1csc(Nc2ccc(OCCF)cc2)n1 | 2.54% (active) |
| N#Cc1nnn(-c2ccc(S(N)(=O)=O)cc2)c1NC(=O)CCl | 107% |
| C=C1C(=O)O[C@H]2[C@H]1CC/C(C=Nc1ccc(C(F)(F)F)cc1N)=C\CC[C@@]1(C)O[C@@H]21 | 17.4% |
| CSc1ccc(-c2ccccc(=O)c2O)cc1 | 21% |
| Clc1ccc2c(NCCNc3nc(N4CCCCC4)nc4ccccc34)ccnc2c1 | 26.4% |
| Cn1ccnc1C(=O)/C=C/c1ccc(CC(=O)Nc2ccccc2)cc1 | 10.3% |
| CC(C)CSc1nc(N)nc2c1ncn2C1OC(CO)C(O)C1O (stereo unspecified) | 115% |
| Cc1cc(N[C@@H]2CCC[C@H](Nc3ccnc4cc(Cl)ccc34)C2)nc(N2CCCCCC2)n1 | -6.21% (active) |
| CC(C)(CCCN=C(N)Nc1ccc(Cl)cc1)c1ccc(F)cc1 | 80.1% |
| COc1ccc(-c2nc(SCC(=O)Nc3ccc(C(=O)/C=C/c4ccc(Cl)cc4)cc3)[nH]c(=O)c2C#N)cc1 | 103% |

| Compound | growth |
| --- | --- |
| FC(F)(F)Oc1ccc2nc3nc4ccc[nH]c4cc3c2c1 | 87.7% |
| CCOC(=O)C(C)(C#N)C1C=CCCC1 (stereo unspecified) | 97.1% |
| O=C1/C(=C/c2ccc(OCCCOc3ccc(Cl)cc3)cc2)N=C2SCCCN12 | 94.5% |
| COc1cc(-c2nn(-c3ccc(C)cc3)cc2C(=O)O)ccc1O | 109% |
| CC(=O)c1cc2c(N)c(C(=O)Nc3cccc(F)c3C)sc2nc1C | 99.1% |
| COc1ccc(C2C(C#N)=C(N)Oc3n[nH]c(-c4cccs4)c32)cc1I (stereo unspecified) | 107% |
| CC(=O)c1cc(C(=O)c2ccc3c(c2)Sc2ccccc2N3)n2ccccc12 | 1.94% (active) |
| CCOC(=O)c1c(C(=O)OCC)c2cc(-c3ccn4c(C(=O)c5ccccc5)c(C(=O)OCC)c(C(=O)OCC)c4c3)ccn2c1C(=O)c1ccccc1 | 100% |
| Cc1cc(N2CCCC2)nc(NC2CCCC(Nc3ccnc4cc(Cl)ccc34)C2)n1 (stereo unspecified) | -21.8% (active) |
| COc1ccc2c(c1)CC/C(=C\c1cncc(Br)c1)C2=O | 102% |
| CCc1nc(N)nc(N)c1C#CC(C)c1ccc(-c2ccncc2)cc1Cl (stereo unspecified) | 21.1% |
| CC(=O)O[C@H]1C(=O)[C@@]2(C)[C@H]([C@H](OC(=O)c3ccccc3)[C@]3(O)C[C@H](OC(=O)[C@H](OC(=O)CCC(=O)OC4CCC(S/N=C(N)/N=C(\N)N(C)C)CC4)[C@@H](NC(=O)c4ccccc4)c4ccccc4)C(C)=C1C3(C)C)[C@]1(OC(C)=O)CO[C@@H]1C[C@@H]2O (stereo partly specified) | 0.0949% (active) |
| CCNC(=O)Oc1ccc(/C(=C(\C)c2ccc(Cl)cc2)c2ccc(OCCN3CCCCC3)cc2)cc1 | 72.8% |
| CCOc1ccc(C(C)=O)cc1NC(=O)c1cccc(-c2nnn(CC)n2)c1 | 16.7% |
| CC/C=C\C[C@H]1C/C=C2/C(=O)C=C[C@H]2C/C=C\CCCC(=O)O1 | 15% |
| COc1cccc2c1C(=O)c1c(O)c3c(c(O)c1C2=O)C[C@](O)(C(=O)CO)C[C@H]3O[C@@H]1C[C@@H](NC(=O)CCCCCN(C)C2(c3ccc(F)cc3)CC3CCC2C3)[C@H](O)[C@@H](C)O1 (stereo partly specified) | -42.2% (active) |
| O=C(CN1CCCCC1)Nc1ccc2oc(=O)ccc2c1 | 113% |
| COc1cc(C)c(C2C(C#N)=C(N)Oc3n[nH]c(-c4cccs4)c32)cc1C(C)C (stereo unspecified) | 108% |
| CCNC(=O)Oc1ccc(/C(=C(\C)c2ccc(Cl)cc2)c2ccc(OCCN(CC)CC)cc2)cc1 | 67.6% |

Test system: MALME-3M melanoma
Assay: as above
Settings: 10 µM unless noted

| Compound | growth |
| --- | --- |
| CCOC(=O)c1cc(C(=O)c2ccc(O)c(O)c2)n2ccc(-c3ccn4c(C(=O)c5ccc(O)c(O)c5)cc(C(=O)OCC)c4c3)cc12 | 105% |
| CC1C(/C=N/Nc2ccccc2)C(C#N)(C#N)C1(C#N)C#N (stereo unspecified) | 99.2% |
| O=C(/C=C/c1ccc(C(F)(F)F)cc1)Nc1ccc(C=C2c3ccccc3C(=O)c3ccccc32)cc1 | 76.6% |
| CC/C=C\C[C@H](O)C/C=C1/C(=O)C=C[C@@]1(C)C/C=C\CCCC(=O)OC | 101% |
| COc1cc(-c2nn(-c3ccc(C(=O)O)cc3)cc2C(=O)O)ccc1O | 57.1% |
| COc1ccc(O)c(N=Nc2nccs2)c1 | 102% |
| NCCNc1nc(Nc2ccc(-c3nc4ccccc4[nH]3)cc2)c2cn[nH]c2n1 | 68% |
| COc1cc(-c2nn(-c3ccc(Br)cc3)cc2C(=O)O)ccc1O | 110% |
| OCCN1CCN(c2nc(Nc3ccc(-c4nc5ccccc5[nH]4)cc3)c3cn[nH]c3n2)CC1 | -74.2% (active) |
| O=c1oc2c(C(F)(F)F)cccc2cc1-c1csc(Nc2ccc(OCCF)cc2)n1 | 66.2% |
| N#Cc1nnn(-c2ccc(S(N)(=O)=O)cc2)c1NC(=O)CCl | 102% |
| C=C1C(=O)O[C@H]2[C@H]1CC/C(C=Nc1ccc(C(F)(F)F)cc1N)=C\CC[C@@]1(C)O[C@@H]21 | -13.3% (active) |
| CSc1ccc(-c2ccccc(=O)c2O)cc1 | 15.6% |
| Clc1ccc2c(NCCNc3nc(N4CCCCC4)nc4ccccc34)ccnc2c1 | -79.8% (active) |
| Cn1ccnc1C(=O)/C=C/c1ccc(CC(=O)Nc2ccccc2)cc1 | 72.8% |
| CC(C)CSc1nc(N)nc2c1ncn2C1OC(CO)C(O)C1O (stereo unspecified) | 99.5% |
| Cc1cc(N[C@@H]2CCC[C@H](Nc3ccnc4cc(Cl)ccc34)C2)nc(N2CCCCCC2)n1 | -86.4% (active) |
| CC(C)(CCCN=C(N)Nc1ccc(Cl)cc1)c1ccc(F)cc1 | 64.3% |
| COc1ccc(-c2nc(SCC(=O)Nc3ccc(C(=O)/C=C/c4ccc(Cl)cc4)cc3)[nH]c(=O)c2C#N)cc1 | 95.4% |

| Compound | growth |
| --- | --- |
| FC(F)(F)Oc1ccc2nc3nc4ccc[nH]c4cc3c2c1 | 93% |
| CCOC(=O)C(C)(C#N)C1C=CCCC1 (stereo unspecified) | 102% |
| O=C1/C(=C/c2ccc(OCCCOc3ccc(Cl)cc3)cc2)N=C2SCCCN12 | 122% |
| COc1cc(-c2nn(-c3ccc(C)cc3)cc2C(=O)O)ccc1O | 90% |
| CC(=O)c1cc2c(N)c(C(=O)Nc3cccc(F)c3C)sc2nc1C | 94% |
| COc1ccc(C2C(C#N)=C(N)Oc3n[nH]c(-c4cccs4)c32)cc1I (stereo unspecified) | 102% |
| CC(=O)c1cc(C(=O)c2ccc3c(c2)Sc2ccccc2N3)n2ccccc12 | 53.1% |
| CCOC(=O)c1c(C(=O)OCC)c2cc(-c3ccn4c(C(=O)c5ccccc5)c(C(=O)OCC)c(C(=O)OCC)c4c3)ccn2c1C(=O)c1ccccc1 | 87.3% |
| Cc1cc(N2CCCC2)nc(NC2CCCC(Nc3ccnc4cc(Cl)ccc34)C2)n1 (stereo unspecified) | -80.4% (active) |
| COc1ccc2c(c1)CC/C(=C\c1cncc(Br)c1)C2=O | 106% |
| CCc1nc(N)nc(N)c1C#CC(C)c1ccc(-c2ccncc2)cc1Cl (stereo unspecified) | 39.6% |
| CC(=O)O[C@H]1C(=O)[C@@]2(C)[C@H]([C@H](OC(=O)c3ccccc3)[C@]3(O)C[C@H](OC(=O)[C@H](OC(=O)CCC(=O)OC4CCC(S/N=C(N)/N=C(\N)N(C)C)CC4)[C@@H](NC(=O)c4ccccc4)c4ccccc4)C(C)=C1C3(C)C)[C@]1(OC(C)=O)CO[C@@H]1C[C@@H]2O (stereo partly specified) | 66.8% |
| CCNC(=O)Oc1ccc(/C(=C(\C)c2ccc(Cl)cc2)c2ccc(OCCN3CCCCC3)cc2)cc1 | -8.7% (active) |
| CCOc1ccc(C(C)=O)cc1NC(=O)c1cccc(-c2nnn(CC)n2)c1 | 47.2% |
| CC/C=C\C[C@H]1C/C=C2/C(=O)C=C[C@H]2C/C=C\CCCC(=O)O1 | 75.1% |
| COc1cccc2c1C(=O)c1c(O)c3c(c(O)c1C2=O)C[C@](O)(C(=O)CO)C[C@H]3O[C@@H]1C[C@@H](NC(=O)CCCCCN(C)C2(c3ccc(F)cc3)CC3CCC2C3)[C@H](O)[C@@H](C)O1 (stereo partly specified) | -70.9% (active) |
| O=C(CN1CCCCC1)Nc1ccc2oc(=O)ccc2c1 | 106% |
| COc1cc(C)c(C2C(C#N)=C(N)Oc3n[nH]c(-c4cccs4)c32)cc1C(C)C (stereo unspecified) | 121% |
| CCNC(=O)Oc1ccc(/C(=C(\C)c2ccc(Cl)cc2)c2ccc(OCCN(CC)CC)cc2)cc1 | -50.6% (active) |

From PubChem BioAssay (NCI)
